Test [1] concerns the target Cytochrome P450 3A4 (Homo sapiens) (UniProt P08684). The test is described as follows: qHTS Assay for Inhibitors and Substrates of Cytochrome P450 3A4 (AID 884). Note: nearly all actives have a fitted effect of over 50% in size. Note: potency is the fitted concentration of half-maximal effect. The method in brief: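 Luminescent readout of luciferin produced by CYP3A4 (20 nM) dealkylation of Luciferin-PPXE, 25 uM (its KM). NADPH-driven reaction ran 60 min at RT after 10 min compound preincubation; data scaled to 57 uM ketoconazole as 100% inhibition.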
(In general: Quantitative high-throughput screening tests each substance at several concentrations.)

The target is the same in test [2]. The test is described as follows: qHTS Assay for Activators of Cytochrome P450 3A4 (AID 885). Note: nearly all actives have a fitted effect of over 65% in size. Summed up:
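Human CYP3A4 dealkylates Luciferin-PPXE to luciferin, which luciferase detection converts to light. Substrate was at its KM (25uM), buffer 200mM KPO4, reaction 60 min at RT.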

Test [3] in a line: Confirmation and Secondary Assay for Modulators of Hemoglobin Beta Chain Splicing at IVS2 654 locus (AID 910).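 Note: HeLa cells stably carrying EGFP split by mutant beta-globin IVS2-654 intron; per-well total GFP intensity by laser scanning cytometry after 2-day treatment.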 Summed up: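 Readout: per-well total peak green fluorescence (488 nm ex, 500–520 nm em) from objects 5–250 µm, reflecting correct splicing of an EGFP-654 reporter. Compounds were applied for 2 days at 37 °C to overnight-plated HeLa EGFP-654 cells; controls were DMSO and 500 nM IVS2-654 PNA.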

Test [4] in a line: Confirmation and Secondary Assay for Modulators of Hemoglobin Beta Chain Splicing at IVS2 705 locus (AID 930).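 Note: HeLa cells stably expressing the EGFP-705 splicing reporter; GFP fluorescence per well restored by corrected splicing of the IVS2-705 intron in EGFP; series mostly up to about 46 µM.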 Summed up:
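First, HeLa EGFP-705 cells are seeded at 500/well in Optimem with 2% FCS and left overnight. Next, compound or DMSO is added for 2 days. Finally wells are laser-scanned and total peak GFP intensity scored.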

For test [5], the target named is Ubiquitin carboxyl-terminal hydrolase 1 (Homo sapiens) (UniProt O94782). The test is described as follows: Inhibitors of USP1/UAF1: Pilot qHTS (AID 504865). Note: nearly all actives have a fitted effect of over 35% in size. Note: potency is the fitted concentration of half-maximal effect. The method in brief:
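Enzyme-free wells gave the negative control, while test wells held 1nM USP1/UAF1 preincubated with compound for 15 min at room temperature. Ub-Rho at 150nM final started the reaction, and fluorescence at 480/540 nm was recorded kinetically.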

Test [6] addresses DNA dC->dU-editing enzyme APOBEC-3G (Homo sapiens) (UniProt Q9HC16). The test is described as follows: qHTS for inhibitors of Vif-A3G interactions: Validation (AID 588379). Summed up:
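Yellow fluorescence (Ex 488, Em 500-530) of Vif-coexpressing HeLa A3G-eYFP cells, scanned by Acumen cytometer, reports blocked A3G degradation. Cells plated at 700/well overnight at 37 deg C before compound addition, then a further overnight compound incubation at 37 deg C.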

Inconclusive results are not listed. A call without a number means that no potency is given here. Activity calls are given as the source filed them. Calls come from the whole dose curve; as a rule, active = well fitted curve in the direction sought with a large enough effect; inconclusive = small, poorly fitted or top-dose-only effect, or another doubt; inactive = no such curve, though single readings can be large; an effect the other way counts as inactive or inconclusive.

Chain of Ubiquitin carboxyl-terminal hydrolase 1 (Homo sapiens) (O94782 whole entry, looked up): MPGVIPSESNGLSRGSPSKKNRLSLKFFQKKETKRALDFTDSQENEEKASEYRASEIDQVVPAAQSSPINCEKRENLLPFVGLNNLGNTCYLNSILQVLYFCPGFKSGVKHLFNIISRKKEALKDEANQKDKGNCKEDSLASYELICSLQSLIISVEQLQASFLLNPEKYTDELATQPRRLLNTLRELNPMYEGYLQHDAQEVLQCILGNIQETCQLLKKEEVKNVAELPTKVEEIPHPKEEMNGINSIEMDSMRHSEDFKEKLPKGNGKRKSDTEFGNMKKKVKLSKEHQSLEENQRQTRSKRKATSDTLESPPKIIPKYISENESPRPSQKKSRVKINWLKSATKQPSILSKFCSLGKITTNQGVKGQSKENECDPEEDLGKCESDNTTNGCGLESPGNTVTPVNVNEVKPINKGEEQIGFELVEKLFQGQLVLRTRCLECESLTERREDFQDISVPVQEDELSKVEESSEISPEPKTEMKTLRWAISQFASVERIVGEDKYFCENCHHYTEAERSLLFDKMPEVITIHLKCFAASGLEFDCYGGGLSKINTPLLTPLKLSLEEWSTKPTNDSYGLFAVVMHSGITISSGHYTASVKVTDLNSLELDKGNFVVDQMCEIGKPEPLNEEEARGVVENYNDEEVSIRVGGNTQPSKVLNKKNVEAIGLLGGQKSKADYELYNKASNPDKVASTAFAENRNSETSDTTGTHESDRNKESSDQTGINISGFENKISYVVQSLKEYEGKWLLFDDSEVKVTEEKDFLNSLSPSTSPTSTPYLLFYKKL
Chain of Cytochrome P450 3A4 (Homo sapiens) (P08684 whole entry, looked up): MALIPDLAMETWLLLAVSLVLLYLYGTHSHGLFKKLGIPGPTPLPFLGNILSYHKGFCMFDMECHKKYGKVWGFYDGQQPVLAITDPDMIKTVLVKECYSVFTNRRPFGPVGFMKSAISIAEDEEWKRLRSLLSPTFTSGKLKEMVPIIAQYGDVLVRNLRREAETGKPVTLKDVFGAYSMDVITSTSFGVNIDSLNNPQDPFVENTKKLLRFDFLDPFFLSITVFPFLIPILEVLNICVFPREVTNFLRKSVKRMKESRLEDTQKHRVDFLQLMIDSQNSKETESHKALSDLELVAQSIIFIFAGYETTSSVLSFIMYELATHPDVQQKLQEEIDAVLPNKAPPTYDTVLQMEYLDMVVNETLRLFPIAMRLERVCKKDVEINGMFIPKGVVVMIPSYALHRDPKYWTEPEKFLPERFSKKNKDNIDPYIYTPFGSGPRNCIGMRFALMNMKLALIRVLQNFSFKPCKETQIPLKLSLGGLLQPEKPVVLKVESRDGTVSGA
Chain of DNA dC->dU-editing enzyme APOBEC-3G (Homo sapiens) (Q9HC16 whole entry, looked up): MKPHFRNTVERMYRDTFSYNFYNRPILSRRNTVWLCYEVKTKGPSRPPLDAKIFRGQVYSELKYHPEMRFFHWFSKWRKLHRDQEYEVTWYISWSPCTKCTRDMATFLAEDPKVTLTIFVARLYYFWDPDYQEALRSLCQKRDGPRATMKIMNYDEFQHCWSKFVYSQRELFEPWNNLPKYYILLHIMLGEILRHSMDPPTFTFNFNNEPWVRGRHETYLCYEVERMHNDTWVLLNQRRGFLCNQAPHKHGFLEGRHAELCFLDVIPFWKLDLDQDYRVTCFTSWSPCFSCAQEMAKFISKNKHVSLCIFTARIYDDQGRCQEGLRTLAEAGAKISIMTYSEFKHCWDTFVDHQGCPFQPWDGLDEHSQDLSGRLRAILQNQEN

With `COc1cc(OC)c2c(=O)c(-c3ccccc3)coc2c1`, the Potency in test [1] is 15.8 µM (active). In addition, the Potency result in test [2] and in test [5] was “inactive” in each case. Also, the call in test [3] and in test [4] was inactive.
Regarding `CC1c2cccc(O)c2C(O)=C2C(=O)[C@]3(O)C(O)=C(C(N)=O)C(=O)C(N(C)C)C3C(O)C21` (stereo partly specified), the Potency entry in test [1] and in test [5] was “inactive” throughout. Also, the call in test [3] and in test [4] was inactive.
For `CC1/C=C/C=C/C=C/C=C/C=C/C=C/C=C/C(OC2OC(C)C(O)C(N)C2O)CC2O[C@@](O)(CC(O)CC(O)C(O)CCC(O)CC(O)CC(=O)OC(C)[C@H](C)C1O)CC(O)C2C(=O)O` (stereo partly specified), the Potency entry in test [1] is “inactive”. Also, the call in test [3] and in test [4] was inactive. Besides, the Potency in test [5] was 56.2 µM (active).
Take `COc1cc2c(C(=O)c3ccccc3)c3c4c(cc(OC)c(OC)c4c2cc1OC)CCN3C`: the results for the Potency in test [1] and in test [5] were 1.26 µM (active) and 25.1 µM (active), respectively. Also, the Potency result in test [2] and in test [6] was “inactive” in each case.
Turning to `O=C1C=CC2=C3c4cc(O)c(O)cc4C[C@]3(O)COC2=C1`, the Potency entry in test [1] and in test [5] was “inactive” throughout. Also, the result in test [3] and in test [4] was inactive.
Turning to `CCC(=O)O[C@H]1C(O[C@@H]2C(C)[C@H](O[C@H]3C[C@@](C)(OC)C(O)C(C)O3)C(C)C(=O)OC(CC)[C@@](C)(O)C(O)[C@H](C)C(=O)C(C)C[C@]2(C)O)OC(C)CC1N(C)C` (stereo partly specified), the Potency is 0.631 µM (active) in test [1] and 20 µM (active) in test [5]. The Potency result in test [2] was “inactive”. For the same compound, the outcome in test [4] was inactive.
With `CC(=O)OC1CC2C(C)(C)C(=O)CC[C@]2(C)C2CC[C@]3(C)C(=CC(=O)OC3c3ccoc3)[C@]12C` (stereo partly specified), the Potency in test [1] is 6.31 µM (active). For the same compound, the Potency entry in test [2] and in test [5] was “inactive” throughout. The call in test [3] and in test [4] was inactive.
In the case of `COc1ccc(-c2cc(=O)c3c(OC(C)=O)cc(OC(C)=O)cc3o2)cc1`, in test [1], the Potency was 25.1 µM (active). The Potency result in test [2] and in test [5] was “inactive” each time. The outcome in test [3] and in test [4] was inactive.
Consider `O=C1OC(C(O)CO)C(O)=C1O` (stereo unspecified), for which the Potency result in test [1] and in test [5] was “inactive” throughout. Further, the call in test [3] and in test [4] was inactive.
Consider `COc1cc(OC)c2c(c1)OC(c1ccccc1)CC2=O` (stereo unspecified), for which, in test [1], the Potency was 12.6 µM (active). Moreover, the Potency entry in test [2], in test [5] and in test [6] was “inactive” in each case.
Take `O=C(/C=C/c1ccc(O)cc1)c1cccs1`: the Potency in test [1] was 1.26 µM (active). Also, the Potency entry in test [2], in test [5] and in test [6] was “inactive” throughout.
On to `CNC1C(O)C2OC3OC(C)CC(=O)[C@@]3(O)O[C@H]2[C@H](NC)C1O` (stereo partly specified), for which the call in test [4] was inactive. The Potency result in test [5] is “inactive”.
Regarding `CCCN1CC(CSC)C[C@H]2c3cccc4[nH]cc(c34)C[C@H]21` (stereo partly specified), the Potency entry in test [2] and in test [5] was “inactive” throughout. For the same compound, the compound was called inactive in test [3] and in test [4].
As for `COc1ccc(-c2c(O)c3c(OC)c4c(cc3oc2=O)OC(C)(C)CC4)cc1`, the Potency entry in test [2] and in test [5] was “inactive” in each case. Further, the call in test [3] and in test [4] was inactive.
For the compound `CNC1C(O)C(O[C@H]2C(O)[C@@H](OC3OC(CN)=CCC3N)[C@H](N)C[C@@H]2N)OC[C@]1(C)O` (stereo partly specified), the compound was called inactive in test [4]. In addition, the Potency entry in test [5] is “inactive”.
As for `CC1CC2C(C(O)C[C@]3(C)C2CC[C@]3(O)C(=O)CO)[C@]2(C)C=CC(=O)C=C12` (stereo partly specified), the Potency entry in test [2] and in test [5] was “inactive” in each case. Moreover, the compound was called inactive in test [3] and in test [4].
In the case of `COc1ccc(-c2coc3cc(OC)cc(OC)c3c2=O)cc1`, the Potency result in test [2] and in test [5] was “inactive” in each case. For the same compound, the outcome in test [3] and in test [4] was inactive.
For `C[N+]1(C)C2CC(OC(=O)C(CO)c3ccccc3)CC1C1OC12` (stereo unspecified), the compound was classed as inactive in test [3] and in test [4]. Also, the Potency entry in test [5] is “inactive”.
On to `O=c1c2cc(O)c(O)cc2oc2cc(O)c(C3OC(CO)C(O)C(O)C3O)c(O)c12` (stereo unspecified), for which the Potency result in test [2] and in test [5] was “inactive” each time. The outcome in test [3] and in test [4] was inactive.
On to `NC(N)=Nc1nc(CSCC/C(N)=N\S(N)(=O)=O)cs1`, for which the compound was classed as inactive in test [3] and in test [4]. In test [5], the Potency entry is “inactive”.
In the case of `CS(C)(=O)=O`, the Potency result in test [2] and in test [5] was “inactive” each time. Also, the result in test [3] and in test [4] was inactive.
As for `OC1C=C2CCN3Cc4cc5c(cc4C(C1O)C23)OCO5` (stereo unspecified), the result in test [3] and in test [4] was inactive. Moreover, in test [5], the Potency result was “inactive”.
As for `CNCC(O)c1cccc(O)c1` (stereo unspecified), in test [4], the result was inactive. Besides, the Potency entry in test [5] was “inactive”.
Turning to `C=C1C(=O)OC2C1CC/C(C)=C/CCC1(C)OC21` (stereo unspecified), the Potency entry in test [2] and in test [5] was “inactive” throughout. In test [4], the result was inactive.
For the compound `COc1cc(C2c3cc4c(cc3C(OC3OC5COC(C)O[C@@H]5C(O)C3O)C3COC(=O)C23)OCO4)cc(OC)c1O` (stereo partly specified), the compound was classed as inactive in test [4]. Also, in test [5], the Potency entry was “inactive”.
Turning to `Cc1cc(O)cc(=O)o1`, the Potency result in test [2] and in test [5] was “inactive” each time. Besides, the result in test [3] and in test [4] was inactive.
Take `Cc1nnc(SCC2=C(C(=O)O)N3C(=O)C(NC(=O)Cn4cnnn4)[C@@H]3SC2)s1` (stereo partly specified): the compound was called inactive in test [3] and in test [4]. Moreover, the Potency entry in test [5] is “inactive”.
In the case of `COc1ccc(C2COc3c(ccc(O)c3OC)C2)c(OC)c1O` (stereo unspecified), the Potency entry in test [2] and in test [5] was “inactive” each time. In addition, in test [4], the result was inactive.
As to `NCC1O[C@H](O[C@@H]2C(O)[C@H](O[C@H]3OC(CO)C(O)C(N)C3O)[C@@H](N)C[C@H]2N)[C@@H](N)CC1O` (stereo partly specified), the outcome in test [3] and in test [4] was inactive. The Potency result in test [5] is “inactive”.
With `COc1ccc2c3c1OC1CC(O)C=C[C@@]31CCN(C)C2` (stereo partly specified), the result in test [3] and in test [4] was inactive. In addition, the Potency result in test [5] is “inactive”.
For `COC(=O)CC1[C@@]2(C)C[C@@]34OC5(C)OC6(CC[C@@]7(C)C(c8ccoc8)OC(=O)C(C(C)=O)C7[C@]6(O5)C(O)[C@@]3(O)C2O)[C@]14C` (stereo partly specified), the Potency entry in test [2] and in test [5] was “inactive” each time. In addition, the compound was classed as inactive in test [3] and in test [4].
